# Screening data as filed in PubChem.
# Hits are enriched below; roughly 11% of the tested compounds scored in any of these assays.
# Pf growth 96h – P. falciparum growth inhibition at 96 hour, primary screen for plastid delayed-death inhibitors; P. falciparum luciferase reporter growth, 96 h; Potency, µM (doses to about 28.7 µM), for the others: at the top dose activity change, negative = inhibition, most hits filed as inhibitors; 6.9% of 320,000 active; further: on the % scale 0 is the no-effect control and ±100 the full control effect
#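 Compounds incubated with erythrocytes infected by luciferase-expressing P. falciparum (2% hematocrit, 0.05% parasitemia final) for 96 hours, 37 C in 5% CO2. Growth inhibition scored as decreased luciferase luminescence.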
# Sm TGR block – blocks Schistosoma mansoni thioredoxin glutathione reductase | 3% of 360,000 active | Potency, µM (highest dose often 114 µM), without a hit: at the highest dose activity change, negative = inhibition, hits mostly inhibitors | purified TGR, DTNB reduction, TNB absorbance 405 nm | Q962Y6; further: on the % scale 0 is the no-effect control and ±100 the full control effect; nearly all actives have a fitted effect of over 60% in size
#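 TGR 20 nM + NADPH 100 uM (dispensed conc.), cpd preinc 15 min RT; start with NADPH (500 uM addition) then DTNB (15 mM addition). Kinetic TNB absorbance, 405 nm filter. Four-parameter Hill fit across titration.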
# NS1 function inh – inhibitors of influenza NS1 protein function | Potency, µM (top dose mostly 46.1 µM), for the others: at the highest dose activity, positive = more growth | 0.4% of 270,000 active | AID 2326; calls by dose curve; further: actives are rising curves; nearly all actives have a fitted effect of over 50% in size
#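 Recovery from NS1-induced slow growth read by OD600 in budding yeast switched to galactose assay medium (pH 6.0, -URA) at 1:100 dilution. Compound 23 nl per well; the matching strain lacking NS1 serves as control.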
# AMA1 RON2 block – AMA1-RON2 (P. falciparum) interaction inhibition; AID 720542; 0.2% of 360,000 active; AlphaScreen AMA1-biotinylated RON2 peptide binding; Potency, µM (series often up to 58.2 µM), for inactives: top-dose activity change, negative = inhibition, actives largely listed as inhibitors;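 further: 0% = vehicle wells and -100% = peptide control; nearly all actives have a fitted effect of over 45% in size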
#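 AMA1 (3D7) with his tag at 25 nM final met compounds first, then biotinylated RON2 peptide at 25 nM; detection used donor plus acceptor beads, 10 µg/mL apiece, read by AlphaScreen after 30 min at room temperature.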
# Pf growth 48h – inhibits P. falciparum growth in the first generation, 48 h. P. falciparum luciferase growth in erythrocytes, 48 h. Potency, µM (titrated, usually from 28.7 µM), for inactives: at the top dose activity change, negative = inhibition, actives largely listed as inhibitors. 5.9% of 310,000 active. AID 504832; further: on the % scale 0 is the no-effect control and ±100 the full control effect
#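 Luminescence readout; reporter = integrated firefly luciferase in P. falciparum. RBC culture at 2% hematocrit, 0.1% parasitemia final, 37 C/5% CO2; decreased signal taken as growth inhibition.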
# Starred values were filed as active, the others as inactive; i = inactive; ? = inconclusive; . = not tested or not shown; [ ] = another dose, or the depositor's remark. Unless noted, the call rests on the fitted dose curve; in most records, active means well fitted curve in the direction sought with a large enough effect; inconclusive means small, poorly fitted or top-dose-only effect, or another doubt; inactive means no such curve, though single readings can be large; an effect the other way counts as inactive or inconclusive. Potency means the concentration at half of the fitted maximal effect.
SMILES,Pf growth 96h,Sm TGR block,NS1 function inh,AMA1 RON2 block,Pf growth 48h
CCC(C)(C)n1nnnc1C(c1cc(OC)ccc1OC)N1CCN(Cc2ccccc2)CC1 (stereo not given),20%,32µM*,-1%,-7%,?
C=CCN(CC=C)CC(O)Cn1c2ccccc2c2ccccc21 (stereo not given),?,14%,-2%,2%,5.9µM*
COc1ccc(C)cc1NC(=O)C(Sc1nnc(Nc2cc(C)ccc2OC)s1)c1ccccc1 (stereo not given),10µM*,11%,?,-1%[11.6 µM],0%
CN1c2ccccc2C2(C)CCCC3=Cc4cc([N+](=O)[O-])cc([N+](=O)[O-])c4OC312 (stereo not given),?,-3%,3%,?,5.9µM*
Cc1nnc2sc(-c3cccc(F)c3)nn2c1=O,?,7%,5%,1%,?
FC(F)(F)c1cnc(COc2cc(Cl)cc(Cl)c2)c(Cl)c1,-13%,14%,7%,5%,6%
COCCNC(=O)C1(C)CCCN(C(=O)c2ccc(F)cc2Cl)C1 (stereo not given),.,.,.,-3%,.
Cc1ccc2nc(SCC(=O)NCCCN3CCCC3=O)[nH]c2c1,8%,1%,.,18%,3%
CC(C)(C)NC(=O)C(c1ccncc1)N(Cc1ccc(F)cc1)C(=O)c1ccc(-c2ccccc2)[nH]1 (stereo not given),?,32µM*,.,-8%,?
N=c1n(CCN2CCOCC2)c2ccccc2n1CC(O)COc1ccccc1 (stereo not given),19%,0%,-13%,15%,-14%
CCC1(C(=O)OC)NC(c2ccco2)C2C(=O)N(c3ccccc3)C(=O)C21 (stereo not given),-21%,0%,9%,7%,9%
CC1(Cc2ccc(F)cc2)C(=O)Nc2ccc(S(=O)(=O)NC3CCCCC3)cc21 (stereo not given),.,.,.,0%,.
O=C(NCc1ccccc1)C1CCCN(S(=O)(=O)c2ccc(F)cc2)C1 (stereo not given),12µM*,-22%,6%,21%,-4%
COC(=O)c1ccc2c(=O)n(Cc3ccco3)c(SCC(=O)Nc3cc(C)on3)nc2c1,-6%,-21%,1%,-6%,4.7µM*
Cc1ccc(C(=O)c2oc3ccccc3c2NC(=O)COc2ccc(C(C)(C)C)cc2)cc1,.,5%,.,.,.
CC1CCN(CC[S-])CC1.O.O.[Cl][Pt],.,.,5%,.,.
O=C(CNC(c1ccccc1)c1ccccc1)Nc1ccccc1F,?,6%,-12%,17%,?
CCOc1ccccc1-c1nnc(SCc2ccc(Cl)cc2)o1,.,8%,.,.,.
Cc1cc(NS(=O)(=O)c2ccc(NC(=O)COc3ccccc3C(C)(C)C)cc2)no1,10µM*,-20%,?,-4%,-17%
COc1ccc(C)cc1S(=O)(=O)N1CCCC(C(=O)N2CCN(c3ccccc3)CC2)C1 (stereo not given),10µM*,6%,-14%,-1%,7.4µM*
CCCC1=[N+](CC(=O)c2ccc(Br)cc2)CCn2cccc21,?,?,1%,-6%,12µM*
COc1ccc(Cl)cc1S(=O)(=O)N1CCCC(C(=O)NCCc2ccccc2)C1 (stereo not given),10µM*,-2%,-23%,-7%,38%
Cc1ccccc1NC(=S)NC1CCCC1,?,-4%,2%,-10%,?
Cc1cccn2c(=O)c(C(=O)NCCCN3CC(C)CC(C)C3)c(O)nc12 (stereo not given),0.83µM*,-3%,.,-2%,2.1µM*
CCOc1ccc(NC(=O)Cn2cnc3nc4c(cc3c2=O)CCCC4)cc1,.,-1%,.,.,.
SMILES,Pf growth 96h,Sm TGR block,NS1 function inh,AMA1 RON2 block,Pf growth 48h
CC1CC(C)CN(CCCNC(=O)CCNC(=O)Cn2ccc3ccccc3c2=O)C1 (stereo not given),5.2µM*,12%,5%,-6%,.
Cc1ccc(CNC(=O)CN(C)S(=O)(=O)c2ccc3c(c2)c(=O)n(C)c(=O)n3C)cc1,.,-7%,.,.,.
CCC(C)N(CC(=O)Nc1cccc(C)c1C)C(=O)CCl (stereo not given),3.7µM*,20µM*,.,11%,?
O=C(Nc1ccc(F)cc1F)c1cc(-c2ccc(Cl)cc2)on1,.,-4%,.,.,.
CN(C)c1nc(-c2ccccc2)[n+](C)s1,23%,-4%,-6%,44%,12µM*
COc1ccc(C2=NN(C(=S)Nc3ccccc3)C(c3ccccc3)C2)cc1 (stereo not given),44%,0%,28%,-12%,15µM*
Cc1ccc(NC(=O)c2cc(NC(=O)c3ccco3)ccc2N2CCOCC2)cc1,-1%,1%,-10%[9.22 µM],-2%,-11%
CCNS(=O)(=O)c1ccc(CCC(=O)Nc2ccc3c(c2)OCO3)cc1,-31%,-15%,14%,-5%,0%
O=[N+]([O-])c1cccc(S(=O)(=O)Nc2nc3ccccc3nc2Nc2cccc(S(=O)(=O)N3CCCCC3)c2)c1,5.2µM*,-11%,15%,-6%,15µM*
CCC(C)(C)n1nnnc1C(C(C)C)N(Cc1ccco1)Cc1cc2cc3c(cc2[nH]c1=O)OCO3 (stereo not given),?,?,-4%,-9%,?
Cc1nn(-c2ccc(F)cc2)c(-n2cccc2)c1C(=O)NCCc1ccc(Cl)cc1,.,2%,.,.,.
CCS(=O)(=O)N1N=C(c2cccc(NS(C)(=O)=O)c2)CC1c1cccs1 (stereo not given),?,-30%,-2%,3%,-4%
CC1(C)CC(=O)c2cc(-c3nc(-c4ccc(Cl)cc4)cs3)c(=O)n(-c3ccc(F)cc3)c2C1,.,1%,.,.,.
Cc1cccc(NC(=O)Cn2c(=O)n(Cc3ccco3)c(=N)c3c4c(sc32)COC(C)(C)C4)c1,8.3µM*,0%[11.4 µM],6%,-1%,.
Cc1cccc(C)c1N(CC(=O)N1CCOCC1)S(C)(=O)=O,?,-1%,1%,11%,1%
Cc1ccc(S(=O)(=O)N(C)C)cc1NC(=O)C(C)N(C)CCOc1ccc(Cl)cc1 (stereo not given),?,11%,-28%,-8%,?
CCc1nc(OCc2ccco2)c2sc3nc4c(cc3c2n1)COC(C)(C)C4,.,10µM*,-10%,-4%,-12%
O=C1CC(N2CCCCC2)C(=O)N1c1ccccc1 (stereo not given),?,32µM*,-40%,-11%,?
CC(Nc1cc(N2CCCC2)ccc1[N+](=O)[O-])c1ccccc1 (stereo not given),?,0%,4%,-1%,13µM*
COc1ccc(C)cc1NC(=O)C1CCN(S(=O)(=O)c2cccc3cccnc23)CC1,21%,-8%,-109%,6%,?
CC(=O)c1ccc(NC(=O)CN(C)S(=O)(=O)c2cnc[nH]2)cc1,.,-3%,.,.,.
Cc1noc(C)c1S(=O)(=O)N(C)C[C@H]1OCc2cn(nn2)CCCC(=O)N([C@H](C)CO)C[C@@H]1C,.,.,.,-3%,.
CCN(CC)CC(=O)NN=C(c1ccccc1)c1ccccc1,-25%,15%,-3%,10%,-12%
Cc1onc(-c2ccccc2)c1C(=O)NC(=S)NNC(=O)c1ccncc1,10µM*,-15%,-4%,55%,?
